This passage reports z-score results from PubChem BioAssay AID488969 (Vanderbilt High Throughput Screening Facility, 2010).

Over roughly 110,000 compounds, “z-score” has its median near -0.1; the highest 2% begin near 2. This is one part of a sample in which the highest values are shown more often than they occur. The source made the active and inactive calls.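 The calls were made as follows: active = z-score in the third read window above 3 or below -3; inactive = the rest.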

Sequence of Metabotropic glutamate receptor 8 (Rattus norvegicus) (P70579 whole entry, looked up): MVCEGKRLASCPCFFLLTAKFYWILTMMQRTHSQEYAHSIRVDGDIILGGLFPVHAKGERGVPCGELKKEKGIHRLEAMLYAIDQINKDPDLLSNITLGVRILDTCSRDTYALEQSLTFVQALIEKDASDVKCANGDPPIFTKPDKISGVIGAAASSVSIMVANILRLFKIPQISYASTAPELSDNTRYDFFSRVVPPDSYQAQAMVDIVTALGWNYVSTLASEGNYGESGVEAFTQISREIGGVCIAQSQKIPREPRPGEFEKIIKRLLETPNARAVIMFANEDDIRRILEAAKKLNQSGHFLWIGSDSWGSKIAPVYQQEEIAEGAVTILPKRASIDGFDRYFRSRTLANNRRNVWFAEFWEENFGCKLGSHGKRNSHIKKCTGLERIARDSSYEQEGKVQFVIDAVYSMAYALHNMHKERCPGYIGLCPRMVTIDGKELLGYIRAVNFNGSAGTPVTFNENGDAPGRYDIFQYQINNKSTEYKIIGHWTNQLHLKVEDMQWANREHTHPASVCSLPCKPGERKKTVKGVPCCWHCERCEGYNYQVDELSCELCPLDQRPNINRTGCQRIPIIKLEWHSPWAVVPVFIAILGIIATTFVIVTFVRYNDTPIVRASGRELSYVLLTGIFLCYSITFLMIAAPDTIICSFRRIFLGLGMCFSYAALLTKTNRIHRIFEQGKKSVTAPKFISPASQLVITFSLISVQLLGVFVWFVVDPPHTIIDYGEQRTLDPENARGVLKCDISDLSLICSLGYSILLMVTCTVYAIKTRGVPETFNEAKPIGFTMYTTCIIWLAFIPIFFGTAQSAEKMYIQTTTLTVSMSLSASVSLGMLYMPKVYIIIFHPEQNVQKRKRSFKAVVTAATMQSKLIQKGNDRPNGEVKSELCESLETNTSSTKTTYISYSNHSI

This test has as its target Metabotropic glutamate receptor 8 (Rattus norvegicus) (UniProt P70579). Briefly: rat mGluR8 modulators via GIRK flux, primary screen, cell-based, thallium flux, HTS (AID 488969). The settings on record: HEK293 rat mGluR8, GIRK (G protein-gated inwardly rectifying potassium channel) thallium flux, FluoZin2; at 10 µM; stronger effect = higher value; submaximal glutamate (EC20) added with thallium.
Compound `CCN1C(=O)C2C(C1=O)N1C(c3ccccc3)C3C(=O)N(CC)C(=O)C3N1C2c1ccccc1` (configuration not stated) had a z-score of 0.0538.
Then `Cc1c(NC(=O)C(C)c2ccc(CC(C)C)cc2)c(=O)n(-c2ccccc2)n1C` (configuration not stated), with -0.175.
Consider `O=C(COc1ccc(CO)cc1Cl)Nc1ccc(F)cc1`, for which the z-score was 0.647.
Compound `Cn1c(NC(=O)c2cccs2)c(-c2cccs2)c(=O)c2ccccc21` gave a z-score of 0.899.
The value for `CSc1ccccc1C(=O)Nc1cccc(C)c1` was -0.792; that for `CCc1cc(C(N)=O)c(NC(=O)c2ccc(OC)cc2)s1` was 3.98 (active); that for `CCN(CC)C(=O)c1cc2cc(Br)ccc2oc1=O` was 0.312.
The value for `COc1cc(NC(=O)c2ccc(COCC(F)(F)F)o2)cc(OC)c1OC` was 2.1; that for `CCn1cc(CNC(=O)/C=C/c2ccc([N+](=O)[O-])cc2)c(C)n1` was -0.204.
For the compound `CCS(=O)(=O)c1nc2ccccc2n1CC(=O)N1CCCCC1`, the z-score was 0.849.
The value for `CC(=O)c1cc2c(cc1NC(=O)CCC1CCCC1)OCO2` was 0.181; that for `Cc1sc2nc(CN3CCCC3)nc(N3CCN(S(=O)(=O)c4cccs4)CC3)c2c1C` was 4.12 (active).
As to `CCC(Sc1nc2ccc(C)cc2[nH]1)C(=O)O` (configuration not stated), the z-score was 0.179.
Turning to `Oc1oc(-c2ccccc2)nc1C=Nc1cccc2ccccc12`, the z-score is -0.00127.
Then `Cc1ccc(C2C(C=Nc3c(C)n(C)n(-c4ccccc4)c3=O)=C(c3ccccc3)Oc3ccccc32)cc1` (configuration not stated), with -0.137.
The value for `Cn1c(NC(=O)CCc2ccccc2)cc(=O)n(C)c1=O` was -0.492.
The value for `CCOc1ccc2nc(NC(=O)C3CCCN(S(=O)(=O)c4cccs4)C3)sc2c1` (configuration not stated) was 0.284; that for `CCCCCN(C(=O)CN(C)Cc1ccc(OC)cc1OC)c1c(N)n(CCCC)c(=O)[nH]c1=O` was 0.0701; that for `COc1ccc(C2CC(c3ccc(Cl)cc3)n3nc(N)nc3N2)cc1` (configuration not stated) was 2.61.
In turn, `C=CCn1c(=N)c(C(=O)OCC)cc2c(=O)n3cccc(C)c3nc21` yielded a z-score of -0.017.
The value for `COCCCNS(=O)(=O)c1ccc(OC)c(Cl)c1Cl` was 0.284; that for `Cc1cccc(NC(=S)NN(Cc2ccccc2)c2ccccc2)c1C` was -0.141.
Compound `COc1cc(OC)cc(C(=O)NNC(=O)NC2CCCCC2)c1` displayed a z-score of -0.0486.
The compound `Cc1ccc(-c2ccc(SCC(=O)c3ccccc3)nn2)cc1` yielded a z-score of 0.138.
For `Cc1ccc(C(=O)CC(=O)COc2ccc(Cl)cc2C)cc1`, the z-score was 5.45 (active).
The value for `O=C(O)c1cccc(-c2ccc(/C=N/NC(=O)c3cccnc3)o2)c1` was -0.216; that for `COC(=O)c1ccccc1NC(=S)NC(=O)COc1ccccc1` was 7.01 (active).
Take `C/C(=N\NC(=S)Nc1cccc(C)c1)c1cccc(N)c1`: the z-score is 3.42 (active).
As to `O=C(CSCCO)Nc1cccc(C(F)(F)F)c1`, the z-score was 0.657.
In the case of `CNc1ccc(Br)cc(C(=O)/C=C/c2cccc(OC)c2)c1=O`, the z-score was -0.351.
The value for `O=c1[nH]cnc2c1sc1nc(-c3ccccc3)c3c(c12)CCCC3` was 0.204.
Consider `COc1ccc(C(=O)Cn2nnc(-c3ccccc3F)n2)cc1`, for which the z-score is -0.251.
Then `CCN(C(=O)CCN1C(=O)c2ccccc2C1=O)C1CCCCC1`, with 0.156.
Turning to `COc1cc2[nH]c(=S)n(CCN3CCOCC3)c(=O)c2cc1OC`, the z-score was -0.262.
Consider `CCOc1ccc(C(=O)/C=C/c2ccccc2C(F)(F)F)cc1`, for which the z-score is -0.354.
`O=C(Cn1nnc(-c2ccccc2)n1)NCc1ccco1` yielded a z-score of 0.185.
`CC(C)C(=O)Nc1nnn(C)n1`: the z-score is 9.51 (active).
Then `CCOC(=O)C(CC)n1cnc2c(nnn2-c2ccc(C)cc2)c1=O` (configuration not stated), with -0.636; and `COC(=O)C1=C(C)NC(C)=C(C(=O)OC)C1C(=O)OCC(=O)N1c2ccccc2CC1C` (configuration not stated), with 0.131; and `Cc1ccc2cc(CN(CCN3CCCC3)C(=O)Nc3ccccc3)c(=O)[nH]c2c1C`, with -0.236.
Then `O=C(CCCOc1ccccc1)Nc1ccc2c(c1)OCCO2`, with 0.0498; and `CC(C)OC(=O)CSc1nnc(SCc2cccc3ccccc23)s1`, with -0.157.
With `CCCn1nnnc1NC(=O)c1ccc2ccccc2c1`, the z-score is 8.08 (active).
Then `Cn1c(SCC(=O)c2ccccc2F)nnc1C1CC1`, with -0.74.
Take `CC1CC2=C(CC1/C=N/NC(N)=S)C(C)(C)CCC2` (configuration not stated): the z-score is 3.44 (active).
For `O=c1c2ccc(Cl)cc2[nH]c(=S)n1CCC1=CCCCC1`, the z-score was 5.05 (active).
The value for `COC(=O)c1c(NC(=O)COC(=O)[C@@H](NS(=O)(=O)c2ccccc2)C(C)C)sc2c1CCC2` was 0.129; that for `O=C1CC(c2ccc3c(c2)OCO3)C2=C(CCCC2=O)N1` (configuration not stated) was -0.2.
For the compound `O=C(NNC(=O)c1cnccn1)c1cccc([N+](=O)[O-])c1`, the z-score is -0.417.
Turning to `Cc1cc([N+](=O)[O-])ccc1NC(=S)NC(=O)Cc1ccccc1`, the z-score is 6.82 (active).
The value for `Cc1ccc(-c2cc(C(=O)NCc3cnn(C)c3C)c3cc(Br)ccc3n2)cc1` was -0.453; that for `S=C(NCC1CCCO1)Nc1ccc(Cl)cc1Cl` (configuration not stated) was 0.145.
On to `Cn1c(NC(=O)Cc2ccc(F)cc2)cc(=O)n(C)c1=O`, for which the z-score is 2.79.
For the compound `O=C1CC(c2ccccc2)CC(O)=C1C=NCc1ccccc1` (configuration not stated), the z-score is -0.229.
The compound `CC1CCN(Cc2nnnn2-c2cccc([N+](=O)[O-])c2)CC1` returned a z-score of -0.243.
The value for `CC(C)(C)C(=O)Nc1ccc(-c2cn3ccsc3n2)cc1` was -1.44; that for `CC(CN1CCN(C)CC1)OC(=O)c1ccc(Cl)cc1Cl` (configuration not stated) was 0.335.
Then `O=C(c1cc(-c2ccc(Cl)cc2Cl)on1)N1CCN(C(=O)c2ccco2)CC1`, with 0.486; and `CCCCP(=O)(CCCC)CCP(=O)(c1ccccc1)c1ccccc1`, with -0.667.
In turn, `CN1/C(=C/C(=O)c2ccc(Cl)cc2)Sc2cc3c(cc21)OCO3` displayed a z-score of -1.93.
`CCOC(=O)c1ccc(NC(=S)Nc2ccccc2)cc1` returned a z-score of 1.7.
The value for `Oc1ccc(/C=N/NC(=S)NCc2ccco2)cc1` was 0.806; that for `Cc1cccnc1NC(=O)C1CCCN(S(=O)(=O)c2ccc3c(c2)oc(=O)n3C)C1` (configuration not stated) was 0.166.
`CCn1cnc2cc(NCc3nc4ccccc4n3Cc3ccccc3)ccc21` had a z-score of -0.34.
For the compound `CC1CCCCC1NC(=O)COC(=O)c1ccc2c(c1Cl)C(=O)c1ccccc1C2=O` (configuration not stated), the z-score came out at -0.0566.
Then `CCOC(=O)c1c(NS(=O)(=O)c2ccc(Br)cc2)sc2c1CCC2`, with 16.1 (active); and `COc1nc(C#N)c(N2CCOCC2)o1`, with -0.118.
